# According to publication PMC7862700, “An all-to-all approach to the identification of sequence-specific readers for epigenetic DNA modifications on cytosine”:
# Tests used:
# Assay in all cases: DAPPL (digital affinity profiling via proximity ligation, sequencing); 10 mM Tris-HCl pH 7.5, 50 mM NaCl, 1 mM DTT, 4% glycerol, room temperature, 30 min; GST-TFs on glutathione beads, 16-mer random dsDNA library, 0.1% formaldehyde crosslink after washing; high values mean tight binding
# FEV = molecular target: T1, FEV (Homo sapiens, UniProt Q99581 1-238); details: protein: recombinant; tags: N-terminal GST; dsDNA, one strand shown
# T1 sequence: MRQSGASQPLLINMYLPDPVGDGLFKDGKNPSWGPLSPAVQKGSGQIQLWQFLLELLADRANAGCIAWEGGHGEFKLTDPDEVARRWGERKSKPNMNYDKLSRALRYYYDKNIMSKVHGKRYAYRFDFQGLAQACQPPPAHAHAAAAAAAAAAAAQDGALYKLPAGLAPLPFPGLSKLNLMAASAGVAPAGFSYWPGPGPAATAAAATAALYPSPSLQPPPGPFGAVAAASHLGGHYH
# Outline: (§1)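 Human transcription factors were made in yeast as GST fusions, captured on glutathione beads and barcoded with DNA. With a tag-only sample included, the pool was incubated with 200 nmole of a random double-stranded 16-mer DNA library in Tris/NaCl/DTT/glycerol buffer at room temperature for 30 min, then crosslinked with 0.1% formaldehyde after washing, ligated by proximity, amplified and sequenced. For binding signal, each hexamer's read frequency for a factor is divided by its frequency for the tag-only sample.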
# ETV5 = ETV5 (Homo sapiens, UniProt P41161 1-510); details: protein: recombinant; tags: N-terminal GST; dsDNA, one strand shown
# Chain of ETV5 (P41161 whole entry): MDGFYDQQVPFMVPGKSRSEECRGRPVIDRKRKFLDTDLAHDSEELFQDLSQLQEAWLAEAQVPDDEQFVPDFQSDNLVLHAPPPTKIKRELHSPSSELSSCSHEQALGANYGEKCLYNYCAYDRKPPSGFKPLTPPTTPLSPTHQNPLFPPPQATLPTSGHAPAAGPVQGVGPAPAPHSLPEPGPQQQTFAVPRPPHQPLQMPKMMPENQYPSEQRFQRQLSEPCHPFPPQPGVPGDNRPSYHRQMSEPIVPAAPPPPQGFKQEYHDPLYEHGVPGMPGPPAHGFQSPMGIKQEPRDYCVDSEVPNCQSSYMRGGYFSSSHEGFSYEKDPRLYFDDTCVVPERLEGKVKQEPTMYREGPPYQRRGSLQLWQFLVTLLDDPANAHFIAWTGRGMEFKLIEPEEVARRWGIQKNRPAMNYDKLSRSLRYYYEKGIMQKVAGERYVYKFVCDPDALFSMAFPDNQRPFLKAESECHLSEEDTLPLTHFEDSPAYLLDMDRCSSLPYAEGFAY
# Outline: as §1
# HSF1 = HSF1 (Homo sapiens, UniProt Q00613 1-529); details: protein: recombinant; tags: N-terminal GST; chain copies: 3; dsDNA, one strand shown
# Chain of HSF1 (Q00613 whole entry): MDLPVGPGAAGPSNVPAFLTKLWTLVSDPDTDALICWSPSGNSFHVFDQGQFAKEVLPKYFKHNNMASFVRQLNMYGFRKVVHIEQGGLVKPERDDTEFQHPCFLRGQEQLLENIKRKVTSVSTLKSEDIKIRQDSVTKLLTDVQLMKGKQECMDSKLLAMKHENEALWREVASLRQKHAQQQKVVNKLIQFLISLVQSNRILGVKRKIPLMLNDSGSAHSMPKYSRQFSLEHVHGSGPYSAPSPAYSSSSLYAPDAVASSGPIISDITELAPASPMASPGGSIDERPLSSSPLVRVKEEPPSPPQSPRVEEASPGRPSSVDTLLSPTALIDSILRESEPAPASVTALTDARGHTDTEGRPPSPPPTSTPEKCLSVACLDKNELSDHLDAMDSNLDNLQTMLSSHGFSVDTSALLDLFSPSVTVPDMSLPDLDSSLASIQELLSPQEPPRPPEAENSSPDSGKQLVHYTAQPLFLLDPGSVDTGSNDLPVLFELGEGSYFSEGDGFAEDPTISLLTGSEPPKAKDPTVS
# Outline: as §1
# SPIC = molecular target: T2, SPIC (Homo sapiens, UniProt Q8N5J4 1-248); details: protein: recombinant; tags: N-terminal GST; dsDNA, one strand shown
# T2 sequence: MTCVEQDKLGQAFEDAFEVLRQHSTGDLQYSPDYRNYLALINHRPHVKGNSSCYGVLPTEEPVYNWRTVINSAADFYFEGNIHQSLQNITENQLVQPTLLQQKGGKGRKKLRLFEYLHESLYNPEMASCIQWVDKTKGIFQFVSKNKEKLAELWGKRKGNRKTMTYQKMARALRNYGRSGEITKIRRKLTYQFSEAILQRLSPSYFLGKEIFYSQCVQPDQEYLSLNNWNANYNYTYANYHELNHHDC
# Outline: as §1
# ELF4 = ELF4 (Homo sapiens, UniProt Q99607 1-663); details: protein: recombinant; tags: N-terminal GST; dsDNA, one strand shown
# Chain of ELF4 (Q99607 whole entry): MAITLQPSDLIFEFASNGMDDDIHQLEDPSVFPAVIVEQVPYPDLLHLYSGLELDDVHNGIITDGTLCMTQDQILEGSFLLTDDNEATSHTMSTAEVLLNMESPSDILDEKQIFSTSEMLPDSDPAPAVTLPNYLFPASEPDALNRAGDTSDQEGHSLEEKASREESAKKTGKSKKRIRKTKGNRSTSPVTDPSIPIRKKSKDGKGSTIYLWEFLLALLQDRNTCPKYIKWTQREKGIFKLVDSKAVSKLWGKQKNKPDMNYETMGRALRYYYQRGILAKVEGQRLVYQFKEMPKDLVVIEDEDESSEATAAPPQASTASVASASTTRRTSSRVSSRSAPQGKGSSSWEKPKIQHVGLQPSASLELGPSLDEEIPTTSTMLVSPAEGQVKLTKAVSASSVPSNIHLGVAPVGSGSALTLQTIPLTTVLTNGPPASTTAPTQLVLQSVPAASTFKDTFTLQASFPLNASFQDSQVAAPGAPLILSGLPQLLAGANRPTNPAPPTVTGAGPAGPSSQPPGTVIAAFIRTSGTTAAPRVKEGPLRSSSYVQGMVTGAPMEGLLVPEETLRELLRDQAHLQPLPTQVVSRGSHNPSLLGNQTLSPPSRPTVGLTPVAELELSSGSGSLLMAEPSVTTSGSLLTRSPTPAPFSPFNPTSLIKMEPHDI
# Outline: as §1
# ELK4 = molecular target: T3, ELK4 (Homo sapiens, UniProt P28324-2 1-405); details: protein: recombinant; tags: N-terminal GST; dsDNA, one strand shown
# T3 sequence: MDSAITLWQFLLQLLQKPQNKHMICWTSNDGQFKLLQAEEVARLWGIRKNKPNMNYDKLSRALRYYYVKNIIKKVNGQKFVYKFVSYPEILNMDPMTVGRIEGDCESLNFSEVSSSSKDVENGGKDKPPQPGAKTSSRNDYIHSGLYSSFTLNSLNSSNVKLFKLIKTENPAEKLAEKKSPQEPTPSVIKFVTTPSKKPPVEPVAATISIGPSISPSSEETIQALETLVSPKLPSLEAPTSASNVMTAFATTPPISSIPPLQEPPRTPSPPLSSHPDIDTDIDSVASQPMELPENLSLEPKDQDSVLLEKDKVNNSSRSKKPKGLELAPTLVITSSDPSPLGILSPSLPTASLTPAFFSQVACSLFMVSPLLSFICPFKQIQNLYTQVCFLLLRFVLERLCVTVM
# Outline: as §1
# ETV2 = molecular target: T4, ETV2 (Homo sapiens, UniProt O00321 1-342); details: protein: recombinant; tags: N-terminal GST; dsDNA, one strand shown
# T4 sequence: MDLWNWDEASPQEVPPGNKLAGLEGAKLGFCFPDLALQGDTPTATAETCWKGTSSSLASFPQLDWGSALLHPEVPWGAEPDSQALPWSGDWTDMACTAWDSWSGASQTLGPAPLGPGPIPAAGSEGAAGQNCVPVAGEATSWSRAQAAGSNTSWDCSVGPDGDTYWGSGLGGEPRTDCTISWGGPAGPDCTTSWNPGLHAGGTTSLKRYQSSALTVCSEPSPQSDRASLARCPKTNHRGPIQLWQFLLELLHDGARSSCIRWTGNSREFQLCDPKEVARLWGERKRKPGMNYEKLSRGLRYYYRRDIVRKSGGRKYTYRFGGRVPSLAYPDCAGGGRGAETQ
# Outline: as §1
# ELF3 = molecular target: T5, ELF3 (Homo sapiens, UniProt P78545 1-371); details: protein: recombinant; tags: N-terminal GST; dsDNA, one strand shown
# T5 sequence: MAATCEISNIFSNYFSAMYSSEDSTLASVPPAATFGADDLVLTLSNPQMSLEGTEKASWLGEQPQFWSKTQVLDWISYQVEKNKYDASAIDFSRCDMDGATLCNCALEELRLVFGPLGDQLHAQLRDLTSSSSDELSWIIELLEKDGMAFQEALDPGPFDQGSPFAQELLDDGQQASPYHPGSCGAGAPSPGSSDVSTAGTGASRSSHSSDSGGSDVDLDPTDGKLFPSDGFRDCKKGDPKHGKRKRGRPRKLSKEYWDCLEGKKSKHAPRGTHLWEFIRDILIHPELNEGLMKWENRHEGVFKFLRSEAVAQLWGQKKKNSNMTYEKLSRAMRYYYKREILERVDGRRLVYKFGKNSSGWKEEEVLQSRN
# Outline: as §1
# CRX = CRX (Homo sapiens, UniProt O43186 1-299); details: protein: recombinant; tags: N-terminal GST; dsDNA, one strand shown
# Chain of CRX (O43186 whole entry): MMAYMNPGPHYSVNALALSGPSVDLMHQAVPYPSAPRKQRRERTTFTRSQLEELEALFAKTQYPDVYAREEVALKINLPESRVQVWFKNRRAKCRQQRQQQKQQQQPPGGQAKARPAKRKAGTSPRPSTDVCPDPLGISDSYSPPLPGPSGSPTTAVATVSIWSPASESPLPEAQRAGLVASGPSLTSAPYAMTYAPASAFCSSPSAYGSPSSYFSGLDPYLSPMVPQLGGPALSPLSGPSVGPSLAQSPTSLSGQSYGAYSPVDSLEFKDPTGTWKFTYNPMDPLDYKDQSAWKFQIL
# Outline: as §1
# ETV1 = ETV1 (Homo sapiens, UniProt P50549 1-477); details: protein: recombinant; tags: N-terminal GST; dsDNA, one strand shown
# Chain of ETV1 (P50549 whole entry): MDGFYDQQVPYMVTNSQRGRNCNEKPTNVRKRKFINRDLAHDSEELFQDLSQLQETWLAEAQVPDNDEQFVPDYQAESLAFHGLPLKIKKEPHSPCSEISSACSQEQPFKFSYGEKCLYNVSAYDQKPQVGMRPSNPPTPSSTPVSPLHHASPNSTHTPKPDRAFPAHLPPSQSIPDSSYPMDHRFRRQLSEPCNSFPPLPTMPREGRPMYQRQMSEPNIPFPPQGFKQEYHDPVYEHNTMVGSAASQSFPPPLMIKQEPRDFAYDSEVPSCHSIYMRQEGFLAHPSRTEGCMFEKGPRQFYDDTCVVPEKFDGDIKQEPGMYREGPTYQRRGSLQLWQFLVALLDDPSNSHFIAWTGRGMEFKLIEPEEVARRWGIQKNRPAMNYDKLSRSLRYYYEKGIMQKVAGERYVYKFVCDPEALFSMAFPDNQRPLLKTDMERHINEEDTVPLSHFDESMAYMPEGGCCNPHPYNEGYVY
# Outline: as §1
# ERF = molecular target: T6, ERF (Homo sapiens, UniProt P50548 1-548); details: protein: recombinant; tags: N-terminal GST; dsDNA, one strand shown
# T6 sequence: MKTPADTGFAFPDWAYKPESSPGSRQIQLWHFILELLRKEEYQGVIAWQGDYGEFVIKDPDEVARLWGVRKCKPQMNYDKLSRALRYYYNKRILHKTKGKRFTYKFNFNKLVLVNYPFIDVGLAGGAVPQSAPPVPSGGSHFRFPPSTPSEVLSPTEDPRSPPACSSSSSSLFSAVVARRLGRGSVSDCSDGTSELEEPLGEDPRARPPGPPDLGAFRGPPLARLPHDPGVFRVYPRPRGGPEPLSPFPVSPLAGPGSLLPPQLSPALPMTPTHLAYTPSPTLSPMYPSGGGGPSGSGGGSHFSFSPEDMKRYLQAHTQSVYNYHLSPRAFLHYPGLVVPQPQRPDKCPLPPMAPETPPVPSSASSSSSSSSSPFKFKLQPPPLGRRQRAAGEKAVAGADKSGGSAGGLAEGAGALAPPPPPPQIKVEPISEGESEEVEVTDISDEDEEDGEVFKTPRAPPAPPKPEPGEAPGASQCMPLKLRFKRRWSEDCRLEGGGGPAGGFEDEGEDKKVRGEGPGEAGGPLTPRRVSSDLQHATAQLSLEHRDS
# Outline: as §1
# ETV3L = molecular target: T7, ETV3L (Homo sapiens, UniProt Q6ZN32 1-361); details: protein: recombinant; tags: N-terminal GST; dsDNA, one strand shown
# T7 sequence: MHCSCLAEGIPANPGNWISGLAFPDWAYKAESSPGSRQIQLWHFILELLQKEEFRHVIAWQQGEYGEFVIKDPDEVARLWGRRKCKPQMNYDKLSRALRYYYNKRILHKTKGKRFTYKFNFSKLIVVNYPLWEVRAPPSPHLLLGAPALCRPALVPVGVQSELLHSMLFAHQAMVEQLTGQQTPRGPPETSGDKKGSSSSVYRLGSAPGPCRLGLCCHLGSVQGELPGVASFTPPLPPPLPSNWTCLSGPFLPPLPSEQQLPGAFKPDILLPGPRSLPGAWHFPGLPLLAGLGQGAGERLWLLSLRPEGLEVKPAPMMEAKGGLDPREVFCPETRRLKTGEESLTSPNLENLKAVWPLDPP
# Outline: as §1
# ETS2 = molecular target: T8, ETS2 (Homo sapiens, UniProt P15036 1-469); details: protein: recombinant; tags: N-terminal GST; dsDNA, one strand shown
# T8 sequence: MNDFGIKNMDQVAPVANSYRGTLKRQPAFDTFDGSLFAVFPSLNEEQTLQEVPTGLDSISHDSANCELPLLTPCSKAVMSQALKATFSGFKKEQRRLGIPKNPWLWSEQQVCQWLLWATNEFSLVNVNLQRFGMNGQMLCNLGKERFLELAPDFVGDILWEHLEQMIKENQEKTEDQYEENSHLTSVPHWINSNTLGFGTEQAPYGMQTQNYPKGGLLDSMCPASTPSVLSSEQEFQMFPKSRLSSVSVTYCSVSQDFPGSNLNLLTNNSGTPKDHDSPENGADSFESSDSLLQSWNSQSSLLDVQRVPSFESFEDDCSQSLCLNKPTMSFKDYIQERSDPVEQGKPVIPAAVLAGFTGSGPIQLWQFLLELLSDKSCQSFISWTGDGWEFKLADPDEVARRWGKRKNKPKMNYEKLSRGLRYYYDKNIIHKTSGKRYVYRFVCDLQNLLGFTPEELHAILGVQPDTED
# Outline: as §1
# SPDEF = molecular target: T9, SPDEF (Homo sapiens, UniProt O95238 1-335); details: protein: recombinant; tags: N-terminal GST; dsDNA, one strand shown
# T9 sequence: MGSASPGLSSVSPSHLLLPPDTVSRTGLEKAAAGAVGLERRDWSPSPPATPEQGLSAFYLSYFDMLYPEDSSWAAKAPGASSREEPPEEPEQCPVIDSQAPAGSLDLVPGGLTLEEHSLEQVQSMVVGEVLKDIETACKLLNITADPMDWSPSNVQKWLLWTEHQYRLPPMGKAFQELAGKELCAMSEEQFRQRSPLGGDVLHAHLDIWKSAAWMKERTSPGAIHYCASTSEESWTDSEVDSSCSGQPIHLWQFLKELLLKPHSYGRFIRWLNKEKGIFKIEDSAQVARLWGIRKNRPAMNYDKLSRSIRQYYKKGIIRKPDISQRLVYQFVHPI
# Outline: as §1
# ETV7 = molecular target: T10, ETV7 (Homo sapiens, UniProt Q9Y603 1-341); details: protein: recombinant; tags: N-terminal GST; dsDNA, one strand shown
# T10 sequence: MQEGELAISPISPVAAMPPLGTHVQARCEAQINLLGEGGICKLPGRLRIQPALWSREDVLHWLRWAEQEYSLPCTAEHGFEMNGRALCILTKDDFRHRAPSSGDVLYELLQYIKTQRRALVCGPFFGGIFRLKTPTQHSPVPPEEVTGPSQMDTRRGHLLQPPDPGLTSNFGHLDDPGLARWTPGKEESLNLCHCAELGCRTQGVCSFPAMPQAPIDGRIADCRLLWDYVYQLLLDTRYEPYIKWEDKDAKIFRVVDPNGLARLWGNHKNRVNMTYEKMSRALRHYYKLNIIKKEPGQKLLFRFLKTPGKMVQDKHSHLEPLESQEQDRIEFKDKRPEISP
# Outline: as §1
# ELF5 = molecular target: T11, ELF5 (Homo sapiens, UniProt Q9UKW6-2 1-255); details: protein: recombinant; tags: N-terminal GST; dsDNA, one strand shown
# T11 sequence: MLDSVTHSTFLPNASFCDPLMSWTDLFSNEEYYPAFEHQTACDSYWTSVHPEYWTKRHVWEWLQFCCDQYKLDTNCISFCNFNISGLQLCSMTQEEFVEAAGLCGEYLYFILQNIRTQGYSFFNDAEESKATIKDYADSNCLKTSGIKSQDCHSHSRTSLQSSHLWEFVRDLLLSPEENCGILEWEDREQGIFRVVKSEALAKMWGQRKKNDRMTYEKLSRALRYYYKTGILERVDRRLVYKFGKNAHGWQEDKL
# Outline: as §1
# ETV3 = molecular target: T12, ETV3 (Homo sapiens, UniProt P41162-2 1-143); details: protein: recombinant; tags: N-terminal GST; dsDNA, one strand shown
# T12 sequence: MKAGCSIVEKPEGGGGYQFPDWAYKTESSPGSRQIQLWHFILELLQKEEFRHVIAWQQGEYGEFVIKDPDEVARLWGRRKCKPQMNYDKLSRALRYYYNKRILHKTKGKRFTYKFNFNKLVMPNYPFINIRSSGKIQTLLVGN
# Outline: as §1
# ETV6 = ETV6 (Homo sapiens, UniProt P41212 1-452); details: protein: recombinant; tags: N-terminal GST; dsDNA, one strand shown
# Chain of ETV6 (P41212 whole entry): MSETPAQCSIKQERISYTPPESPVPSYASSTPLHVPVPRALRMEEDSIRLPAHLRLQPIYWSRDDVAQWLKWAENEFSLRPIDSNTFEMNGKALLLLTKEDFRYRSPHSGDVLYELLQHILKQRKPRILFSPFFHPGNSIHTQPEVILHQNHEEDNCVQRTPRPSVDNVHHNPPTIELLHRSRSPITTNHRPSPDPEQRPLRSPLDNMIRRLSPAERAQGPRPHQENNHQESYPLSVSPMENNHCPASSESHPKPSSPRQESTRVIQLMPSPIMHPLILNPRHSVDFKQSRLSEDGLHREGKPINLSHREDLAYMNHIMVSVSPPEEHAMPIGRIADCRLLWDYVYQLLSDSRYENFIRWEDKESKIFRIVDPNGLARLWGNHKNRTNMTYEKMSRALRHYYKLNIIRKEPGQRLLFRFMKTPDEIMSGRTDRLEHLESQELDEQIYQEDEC
# Outline: as §1
sequence,measurement,setting,value
CTGTAC,binding signal,FEV,"1.44 fold enrichment (6-mer frequency, TF over GST control)"
same,binding signal,ETV5,"1.34 fold enrichment (6-mer frequency, TF over GST control)"
same,binding signal,HSF1,"1.02 fold enrichment (6-mer frequency, TF over GST control)"
same,binding signal,SPIC,"1.41 fold enrichment (6-mer frequency, TF over GST control)"
same,binding signal,ELF4,"1.33 fold enrichment (6-mer frequency, TF over GST control)"
same,binding signal,ELK4,"1.43 fold enrichment (6-mer frequency, TF over GST control)"
same,binding signal,ETV2,"1.39 fold enrichment (6-mer frequency, TF over GST control)"
same,binding signal,ELF3,"1.26 fold enrichment (6-mer frequency, TF over GST control)"
same,binding signal,CRX,"1.06 fold enrichment (6-mer frequency, TF over GST control)"
same,binding signal,ETV1,"1.42 fold enrichment (6-mer frequency, TF over GST control)"
same,binding signal,ERF,"1.18 fold enrichment (6-mer frequency, TF over GST control)"
same,binding signal,ETV3L,"1.35 fold enrichment (6-mer frequency, TF over GST control)"
same,binding signal,ETS2,"1.33 fold enrichment (6-mer frequency, TF over GST control)"
same,binding signal,SPDEF,"1.57 fold enrichment (6-mer frequency, TF over GST control)"
same,binding signal,ETV7,"1.22 fold enrichment (6-mer frequency, TF over GST control)"
same,binding signal,ELF5,"1.36 fold enrichment (6-mer frequency, TF over GST control)"
same,binding signal,ETV3,"1.31 fold enrichment (6-mer frequency, TF over GST control)"
same,binding signal,ETV6,"1.3 fold enrichment (6-mer frequency, TF over GST control)"
